Only some compounds are listed: those with a hit (about 3.3% of all), similar ones and a draw of the others.
NPSR antag – antagonists of human neuropeptide S receptor cAMP signaling. AID 1461. 1% of 220,000 active. CHO-NPSR cells, cAMP TR-FRET, antagonist mode. Potency, µM (doses to about 38.3 µM), for inactives: at the top dose activity change, negative = inhibition, most hits filed as inhibitors; further: potency means the concentration at half of the fitted maximal effect; on the % scale 0 is the no-effect control and ±100 the full control effect; nearly all actives have a fitted effect of over 50% in size
Target sequence (Q6W5P4 whole entry, looked up): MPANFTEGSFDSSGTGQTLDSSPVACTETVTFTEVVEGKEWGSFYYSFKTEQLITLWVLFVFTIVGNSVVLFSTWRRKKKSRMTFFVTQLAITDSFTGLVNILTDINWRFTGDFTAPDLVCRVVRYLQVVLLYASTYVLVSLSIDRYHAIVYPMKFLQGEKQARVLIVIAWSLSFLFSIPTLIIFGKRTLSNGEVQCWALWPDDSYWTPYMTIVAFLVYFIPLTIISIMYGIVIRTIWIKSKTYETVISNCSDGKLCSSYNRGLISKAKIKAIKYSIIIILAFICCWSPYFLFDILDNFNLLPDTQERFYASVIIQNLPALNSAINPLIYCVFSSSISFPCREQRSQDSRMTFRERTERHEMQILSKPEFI
HTT aggregate – mutant huntingtin aggregation inhibition. AID 1688. PC12 HttQ103-GFP aggregates, Acumen cytometry, 40 h. 1.1% of 220,000 active. Potency, µM (top dose mostly 46.1 µM), without a hit: at the top dose activity change, negative = inhibition, hits mostly inhibitors; further: potency means the concentration at half of the fitted maximal effect; on the % scale 0 is the no-effect control and ±100 the full control effect; nearly all actives have a fitted effect of over 60% in size
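PC12 cells stably carrying ecdysone-inducible HTT exon 1 Q103–GFP were induced with tebufenozide (100 nM final) and treated with library compounds in titration. GFP aggregates in lysates were counted by laser scanning cytometry.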
HTT ATP protect – cytoprotection in Huntington HTT-Q103 PC12 cell model. PC12 HTT-Q103 induced, cytoprotection, ATP luminescence, 40 h. Potency, µM (series often up to 56.4 µM), for inactives: cytoprotection (ATP increase), actives largely listed as activators. AID 1471. 0.14% of 230,000 active; further: potency means the concentration at half of the fitted maximal effect; % of control where 0% means no effect; nearly all actives have a fitted effect of over 45% in size
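PC12 cells stably carrying ecdysone-inducible Htt exon 1 (Q103)–GFP were induced with 100 nM tebufenozide (final) alongside library compounds in a dose series. Cytoprotection was scored as retained ATP by ATPlite luminescence.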
IMPase cell inh – IMPase inhibition in cells; P97697; CHO-M1 cells, IP1 accumulation, HTRF TR-FRET ratio; inhibition (IP1 accumulation), % at 46.1 µM; 120,000 tested, under 10 active; active means well fitted curve in the direction sought with a large enough effect in the signal ratio, not every such curve was filed as active; inconclusive means small, poorly fitted or top-dose-only effect, or a change in a side signal; inactive means no such curve, though single readings can be large or run the other way; the % refers to the signal ratio;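 further: cells stimulated with carbachol in lithium chloride buffer; plate controls were DMSO basal wells for no effect and reference inhibitor wells for full effect; higher means more IMPase inhibition seen as more IP1 and lower FRET ratio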
Target sequence (P97697 whole entry, looked up): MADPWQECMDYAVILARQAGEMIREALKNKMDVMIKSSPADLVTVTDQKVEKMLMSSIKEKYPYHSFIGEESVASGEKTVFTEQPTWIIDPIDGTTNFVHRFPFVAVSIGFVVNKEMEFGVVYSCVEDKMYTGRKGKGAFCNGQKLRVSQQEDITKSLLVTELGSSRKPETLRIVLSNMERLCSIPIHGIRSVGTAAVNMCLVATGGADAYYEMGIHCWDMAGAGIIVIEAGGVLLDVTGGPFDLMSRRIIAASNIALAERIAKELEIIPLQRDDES
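Elevated IP1 in lysates lowers TR-FRET signal (665/620 ratio and 620 channel reported). Cells were CHO-M1, given carbachol (50 uM as added) plus 50mM LiCl, pH 7.4, 30 min, 37C; compounds titrated up to 46 uM; AC50 by Hill equation.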
PNC assembly inh – blocks assembly of the perinucleolar compartment; PC3M PTB-GFP, PNC prevalence imaging, 16 h; hits give low values; activity change (PNC), negative = inhibition, % at 10 µM; 3.1% of 140,000 active; AID 2417;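 active means readout at or below -70, meaning at least 70% loss of cells showing the perinucleolar compartment, a nuclear body marking cancer cells; inconclusive means readout between -30 and a set limit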;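 further: plate controls were DMSO wells for no effect and camptothecin positive control wells for full effect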
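Compounds are pinned in duplicate onto adhered PC3M cells stably expressing GFP-tagged PTB and incubated 16 h at 37 C. Cells are then fixed, nuclei stained with Hoechst, and PNC-positive cells counted.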
ALOX12 inhib – 12-hLO (ALOX12) enzyme inhibition | P18054 | purified 12-hLO, xylenol orange hydroperoxide absorbance | Potency, µM (series often up to 57.1 µM), without a hit: top-dose activity change, negative = inhibition, hits mostly inhibitors | 0.12% of 150,000 active | AID 1452; further: potency means the concentration at half of the fitted maximal effect; on the % scale 0 is the no-effect control and ±100 the full control effect; nearly all actives have a fitted effect of over 55% in size
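Purified human 12hLO (150 nM), preincubated 15 min with compound, then 40 uM arachidonic acid for 30 min, room temperature, Hepes pH 7.0 with 0.01% Triton X-100. Hydroperoxide detected by ferrous iron/xylenol orange; 573/405 nm absorbance ratio gives reaction progress.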
An asterisk follows results filed as active; ? = inconclusive; . = not tested or not shown; [ ] = another dose, or the depositor's remark. Unless noted, the call rests on the fitted dose curve; in most records, active means well fitted curve in the direction sought with a large enough effect; inconclusive means small, poorly fitted or top-dose-only effect, or another doubt; inactive means no such curve, though single readings can be large; an effect the other way counts as inactive or inconclusive.

SMILES | NPSR antag | HTT aggregate | HTT ATP protect | IMPase cell inh | PNC assembly inh | ALOX12 inhib
OCCNc1nc(-c2ccccc2)nc2ccccc12 | -1% | -2% | -32% | . | . | .
Oc1ccccc1-n1nc2ccc3nonc3c2n1 | 6%[7.67 µM] | 12%[9.22 µM] | 22%[10 µM] | . | . | .
CCN(CC)C(=O)c1oc2ccc(S(=O)(=O)N3CCCCCC3)cc2c1C | ? | 10µM* | 3% | 0 | -15 | 1%
CCOC(=O)c1[nH]c(C)c(C(=O)N2CCN(C(=O)c3ccco3)CC2)c1C | 1%[46.1 µM] | -2% | 10%[10 µM] | -7 | -100* | 2%
Cc1cc(=O)oc2cc(OCC(=O)N3CCOCC3)ccc12 | 11%[46.1 µM] | 4% | -7%[10 µM] | -4 | -100* | -11%
C=CCn1c(=O)/c(=C2/Sc3cc(OC)ccc3N2C)s/c1=C1\C(=O)N(CC)C(=S)N1C | 12% | 4%[9.22 µM] | -3%[10 µM] | . | . | .
Cc1ccc(Nc2nc(N)nc(CC#N)n2)cc1 | -14%[46.1 µM] | 6.3µM* | -17% | -5 | -5 | 4%
CC(=O)CSc1nnc(Cc2ccc3c(c2)OCO3)o1 | 7%[46.1 µM] | 6% | 16%[10 µM] | -3 | -100* | -4%
c1ccc(OCCN2CCN(Cc3nc(-c4ccc5c(c4)OCO5)no3)CC2)cc1 | -7% | -3% | -20% | . | . | .
N#C/C(=C/c1ccc(Sc2nc3ccccc3[nH]2)o1)c1ccccc1F | ? | 11µM* | -34% | 6 | ? | 3%
C=CCN1C(=O)C2C3CC(=O)C(c4ccccc43)C2C1=O (stereo not drawn) | 4% | 7% | -4% | . | . | .
CC1=NN(C(=O)c2ccc(Cn3nc(C)cc3C)o2)C(O)(C(F)(F)F)C1 (stereo not drawn) | -9%[46.1 µM] | 5% | 9% | -8 | 13 | 3%
O=C(Oc1coc(CSc2ncccn2)cc1=O)c1ccc(Br)o1 | ? | 6% | 18%[10 µM] | -7 | -10 | 5%
CCOC(=O)c1sc(NC(=O)c2cc(-c3ccc(C)cc3)nc3ccccc23)c(C#N)c1C | 2%[46.1 µM] | 10µM* | -70% | 6 | 51 | -3%
Cc1ccc(S(=O)(=O)/N=C2/C=C(Sc3ncn[nH]3)C(=O)c3ccccc32)cc1 | 10µM* | 3.2µM* | -81%[10 µM] | . | -22 | ?
C=CCN1C(=CCO)[C@H]2C[C@H]3[C@@H]1CC[C@@]31c3ccccc3N3C=C4[C@@H]5N(/C=C/2[C@H]31)c1ccccc1[C@]51CC[C@H]2[C@H]1C[C@@H]4/C(=C/CO)N2CC=C | . | 7%[20.6 µM] | -12%[17.1 µM] | 0[20.6 µM] | . | 3%[25.6 µM]
Cc1ccc(/C=N/n2c(=O)c(C(C)(C)C)nn3cnnc23)cc1 | -8% | -8% | -2%[10 µM] | -11 | -94* | 5%
C=CCOc1ccccc1CNc1ccc2c(c1)OCCO2 | -1% | 14µM* | -168% | . | . | .
C#C[C@]1(O)CC[C@@H]2[C@H]3CCC4=CC(=O)CC[C@H]4[C@H]3C(=C)C[C@@]21CC | . | 18% | -3% | . | . | .
CCC(C)[C@H](NC(=O)Nc1ccc(C(C)=O)cc1)C(=O)OC (stereo partly drawn) | 1%[46.1 µM] | 1% | -11%[0.074 µM] | -4 | -82* | 3%
C[C@@]12CCC(=O)C=C1CC[C@@H]1[C@@H]2[C@H](O)C[C@]2(C)[C@@H]1CC[C@]2(O)C(=O)CO | . | . | -45%[17.1 µM] | . | . | -3%[25.6 µM]
COc1ccc(CNC(=O)C(c2ccncc2)N(C(=O)Cc2cccs2)c2ccccc2)cc1 (stereo not drawn) | 6% | 15% | 2%[10 µM] | . | -14 | 3%
O=C(CCn1cnc2ccccc21)N/N=C/c1ccccc1O | 11% | 10µM* | -30%[10 µM] | . | -19 | -2%
CN(C)CCCNC(=O)c1cc2c3ccccc3n(C)c2s1 | -1%[46.1 µM] | 7% | -12% | 0 | 19 | 4%
CC(C)(C)[C@]1(O)CCN2CC3c4ccccc4CCc4cccc(c43)[C@@H]2C1 (stereo partly drawn) | ? | -18% | -66% | . | . | .
SMILES | NPSR antag | HTT aggregate | HTT ATP protect | IMPase cell inh | PNC assembly inh | ALOX12 inhib
COc1ccc(NC(=O)C2CCCN(c3c4c(nc5ncnn35)CCC4)C2)cc1OC (stereo not drawn) | 12%[46.1 µM] | 15% | -12% | 3 | 12 | -5%
CCN(C(=O)COC(=O)CNC(=O)c1ccc(C)c(C)c1)C1CCS(=O)(=O)C1 (stereo not drawn) | 13% | 6% | 36%[10 µM] | . | -121* | -6%
CCN1CCN(CCCN(Cc2ccco2)C(=S)Nc2ccc(Cl)c(C)c2)CC1 | -13% | -2% | -15% | . | . | .
c1nc2nc3c(c(N4CCOCC4)n2n1)CCCC3 | -1%[46.1 µM] | 4% | 19% | -3 | -107* | -2%
Cc1cccc(N(CC(N)=O)C2SC(=O)NC2=O)c1 (stereo not drawn) | -10%[46.1 µM] | 2% | -2%[10 µM] | -4 | -100* | -7%
COC(=O)Cc1cc(=O)n(-c2nc3ccccc3[nH]2)[nH]1 | -10%[46.1 µM] | 7% | 23%[10 µM] | -16 | -100* | 1%
CC(C)c1nc(CN(C)C(=O)N[C@H](C(=O)N[C@@H](Cc2ccccc2)C[C@H](O)[C@H](Cc2ccccc2)NC(=O)OCc2cncs2)C(C)C)cs1 | 13µM* | . | 0% | . | . | -4%[0.00818 µM]
CCOC(=O)CSc1nc2sc(C)c(C)c2c(=O)[nH]1 | 18%[46.1 µM] | 8% | -3% | 8 | 40 | 0%
COC(=O)Cc1c(C)c2c(OCc3nn[nH]n3)cc(C)cc2oc1=O | -5%[46.1 µM] | 0% | 8%[0.074 µM] | -3 | 37 | -4%
Oc1cc2cc(CCN3CCN(c4nsc5ccccc45)CC3)c(Cl)cc2[nH]1 | . | 0% | 14% | . | . | .
Cc1ccc2c(c1)c1cccc3c1n2CCN3CCC(N)=O | -14%[46.1 µM] | -14% | -14% | 4 | -107* | ?

High-throughput results deposited in PubChem BioAssay by National Center for Advancing Translational Sciences (NCATS).
